# Shown are actives, neighbours in structure and some others; about 2.4% of the full set was active somewhere.
# Pol eta inh-1: qHTS for Inhibitors of Polymerase Eta. DNA polymerase eta (Homo sapiens), Q9Y253. recombinant Pol eta, fluorescent DNA replication assay. hit rate 1.2% among 390,000. Potency, µM (top dose mostly 114 µM), without a hit: at the top dose activity change, negative = inhibition, actives largely listed as inhibitors; also: % is scaled to controls: 0 for no effect and ±100 for the full control effect
# Target sequence (Q9Y253 whole entry, looked up): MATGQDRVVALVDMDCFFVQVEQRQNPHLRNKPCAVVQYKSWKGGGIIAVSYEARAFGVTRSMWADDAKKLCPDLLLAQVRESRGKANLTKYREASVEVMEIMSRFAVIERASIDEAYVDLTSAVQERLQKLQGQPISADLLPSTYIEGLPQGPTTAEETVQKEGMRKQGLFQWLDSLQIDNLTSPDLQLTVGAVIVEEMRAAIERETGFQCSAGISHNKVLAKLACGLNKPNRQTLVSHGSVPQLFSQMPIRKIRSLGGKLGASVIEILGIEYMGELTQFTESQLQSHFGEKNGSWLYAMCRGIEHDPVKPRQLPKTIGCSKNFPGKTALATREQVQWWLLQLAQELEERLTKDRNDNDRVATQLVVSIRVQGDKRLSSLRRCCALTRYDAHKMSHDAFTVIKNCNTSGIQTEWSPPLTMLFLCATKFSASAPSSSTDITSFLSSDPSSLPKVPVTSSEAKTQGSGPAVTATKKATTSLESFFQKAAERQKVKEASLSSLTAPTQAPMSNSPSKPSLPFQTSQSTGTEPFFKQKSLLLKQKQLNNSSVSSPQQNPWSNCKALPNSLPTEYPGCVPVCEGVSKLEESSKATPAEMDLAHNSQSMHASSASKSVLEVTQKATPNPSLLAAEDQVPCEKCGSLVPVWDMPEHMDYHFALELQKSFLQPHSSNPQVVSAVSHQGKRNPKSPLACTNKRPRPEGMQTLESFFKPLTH
#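 Pol eta at 10 nM preincubated with compounds 15 min at room temperature; reaction started with fluorescent substrate (50 nM final) and read kinetically at 0 and 10 min.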
# FEN1 inh-1: qHTS Assay for the Inhibitors of Human Flap endonuclease 1 (FEN1) | hit rate 0.35% among 390,000 | P39748 | Potency, µM (titrated, usually from 114 µM), without a hit: at the top dose activity change, negative = inhibition, hits mostly inhibitors | AID 588795, 2011 | Recombinant FEN1 flap cleavage, fluorescence, 15 min; also: % is scaled to controls: 0 for no effect and ±100 for the full control effect; nearly all actives have a fitted effect of over 65% in size
#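 FEN1 at 10 nM preincubated with compounds 15 min at room temperature, then flap DNA substrate added at 50 nM final. Signal read at 0 and 15 min; concentration-response fitted with four-parameter Hill equation.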
# WRN helicase inh-1: qHTS for Inhibitors of WRN Helicase | AID 651768, 2012 | WRN helicase unwinding, fluorescent forked duplex, kinetic | Bifunctional 3'-5' exonuclease/ATP-dependent helicase WRN (Homo sapiens), Q14191 | hit rate 0.46% among 360,000 | Potency, µM (doses to about 114 µM), for inactives: at the highest dose activity change, negative = inhibition, most hits filed as inhibitors; also: % is scaled to controls: 0 for no effect and ±100 for the full control effect; nearly all actives have a fitted effect of over 55% in size
#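 Kinetic red-fluorescence monitoring (525/598 nm) tracks WRN helicase activity after 100 nM fluorophore-quencher forked duplex and 2 mM ATP are added to 20 nM enzyme pretreated 15 min at room temperature with compound.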
# POLB inh: qHTS Assay for Inhibitors of DNA Polymerase Beta; P06746; Pol beta primer extension/strand displacement, fluorescence kinetic; Potency, µM (highest dose often 114 µM), for inactives: at the highest dose activity change, negative = inhibition, usual class: inhibitors; hit rate 1.3% among 340,000; also: % is scaled to controls: 0 for no effect and ±100 for the full control effect
#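 Curves were derived by four-parameter Hill fits of normalized qHTS data. The kinetic fluorescent primer-extension read was taken at 0 and 10 min after 50 nM substrate, following a 15 min room-temperature preincubation of 10 nM enzyme with compounds.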
# Pol iota inh: qHTS for Inhibitors of Polymerase Iota; Potency, µM (titrated, usually from 115 µM), for the others: at the top dose activity, negative = inhibition, hits mostly inhibitors; Pol iota fluorescent replication assay, 10 min; hit rate 1% among 390,000; AID 588590, 2011; DNA polymerase iota (Homo sapiens), Q9UNA4
#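 Fluorescent replication assay read twice, at 0 min and 10 min after adding 50 nM (final) substrate. Enzyme (10 nM) and compounds were first incubated 15 min at room temperature; enzyme-free buffer wells were negative controls.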
# Pol kappa inh-1: qHTS for Inhibitors of Polymerase Kappa. DNA polymerase kappa (Homo sapiens), Q9UBT6. purified Pol kappa, fluorescent DNA synthesis assay, 10 min. Potency, µM (titrated, usually from 107 µM), inactives show at the highest dose activity, negative = inhibition, actives largely listed as inhibitors. hit rate 0.53% among 400,000. AID 588579, 2011; also: % is scaled to controls: 0 for no effect and ±100 for the full control effect
#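 Here, compound and 10 nM enzyme are combined for 15 min at room temperature; adding 50 nM substrate (final) starts DNA synthesis, tracked by fluorescence at 0 and 10 min against buffer-only wells.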
# PGK validate: qHTS for inhibitors of Phosphogylcerate Kinase: Hit Validation Screen; shares compounds with Pol kappa inh-1; hit rate 79% among 500; Potency, µM (top dose mostly 57.5 µM), inactives show at the top dose activity change, negative = inhibition, actives largely listed as inhibitors; TbPGK coupled GAPDH assay, Kinase-Glo luminescence; AID 686980, 2013; also: % is scaled to controls: 0 for no effect and ±100 for the full control effect; nearly all actives have a fitted effect of over 65% in size
# Pol iota confirm: qHTS for Inhibitors of Polymerase Iota: Confirmatory Assay for Cherry-picked Compounds | shares compounds with Pol kappa inh-1 | Pol iota primer extension, TAMRA/BHQ fluorescence | Potency, µM, hits mostly inhibitors | hit rate 77% among 1,500
# Pol kappa inh-2: qHTS for Inhibitors of Polymerase Kappa: Confirmatory Assay for Cherry-picked Compounds | shares compounds with Pol eta inh-1 | purified Pol-kappa, fluorescent strand-displacement substrate | Potency, µM, hits mostly inhibitors | hit rate 76% among 920
# Pol eta inh-2: qHTS for Inhibitors of Polymerase Eta: Confirmatory Assay for Cherry-picked Compounds | shares compounds with Pol eta inh-1 | Pol eta primer extension, TAMRA/BHQ fluorescence, 10 min | Potency, µM, actives largely listed as inhibitors | hit rate 64% among 2,600 | AID 720502, 2013
# FEN1 inh-2: qHTS Assay for the Inhibitors of FEN1: Confirmatory Assay for Cherry-picked Compounds; shares compounds with FEN1 inh-1; FEN1 flap cleavage, TAMRA/BHQ2 fluorogenic DNA substrate; Potency, µM, actives largely listed as inhibitors; hit rate 79% among 880; also: nearly all actives have a fitted effect of over 60% in size
# WRN helicase inh-2: qHTS for Inhibitors of WRN Helicase: Confirmatory Assay for Cherry-picked Compounds; Potency, µM (series often up to 57.1 µM), without a hit: at the highest dose activity, negative = inhibition, usual class: inhibitors; AID 720497, 2013; hit rate 63% among 610; WRN helicase DNA unwinding, fluorescence kinetic; shares compounds with WRN helicase inh-1; also: nearly all actives have a fitted effect of over 65% in size
# TO DNA binding: qHTS for Inhibitors of WRN Helicase: Thiazole Orange DNA Binding Counterscreen; shares compounds with WRN helicase inh-1; thiazole orange DNA binding displacement, fluorescence; Potency, µM (doses to about 57.1 µM), inactives show top-dose activity change, negative = inhibition, usual class: inhibitors; hit rate 10% among 610; AID 720499, 2013;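 also: drop in dye fluorescence marks compound binding to DNA; % is scaled to controls: 0 for no effect and ±100 for the full control effect; nearly all actives have a fitted effect of over 60% in size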
# BLM counter: qHTS for Inhibitors of WRN Helicase: BLM Helicase Counterscreen for WRN Inhibitors | Recombinant BLM helicase DNA unwinding, red fluorescence | Potency, µM (titrated, usually from 57.1 µM), for the others: at the top dose activity change, negative = inhibition, actives largely listed as inhibitors | AID 720503, 2013 | shares compounds with WRN helicase inh-1 | hit rate 60% among 610; also: nearly all actives have a fitted effect of over 60% in size
# An asterisk follows results filed as active; ? = inconclusive; nt = no result shown; [ ] = remark or other dose. Calls follow the shape of the dose curve; as a rule, active = well fitted curve in the direction sought with a large enough effect; inconclusive = small, poorly fitted or top-dose-only effect, or another doubt; inactive = no such curve, though single readings can be large; an effect the other way counts as inactive or inconclusive. Potency is read from the fitted curve at half-maximal effect.
SMILES,Pol eta inh-1,FEN1 inh-1,WRN helicase inh-1,POLB inh,Pol iota inh,Pol kappa inh-1,PGK validate,Pol iota confirm,Pol eta inh-2,WRN helicase inh-2,TO DNA binding,BLM counter,others
Cc1ccccc1NC(=O)c1c(C)oc2ccc(O)c(CN3CCCCCC3)c12,-12.5%,?,nt,?,-11.2%,0.0%,nt,nt,nt,nt,nt,nt,
O=C(COC(=O)c1ccccc1)Nc1ncc([N+](=O)[O-])s1,0.794µM*,44.7µM*,2.99µM*,nt,2.24µM*,22.4µM*,3.26µM*,2.67*,1.69*,3.41µM*,24.1µM*,1.08µM*,Pol kappa inh-2=0.752*;FEN1 inh-2=67.5*
C[C@@H]1CN([C@H](C)CO)C(=O)CCCn2nncc2CO[C@H]1CN(C)S(=O)(=O)c1cccc(F)c1,-8.6%,nt,3.9%,nt,nt,nt,nt,nt,nt,nt,nt,nt,
O=C1NC(=O)/C(=C/c2ccco2)N1,-9.4%,-0.3%,nt,nt,50.4%,3.0%,nt,nt,nt,nt,nt,nt,
O=C1ON=C(c2ccccc2)/C1=C/c1ccc(OS(=O)(=O)c2ccccc2)cc1,?,-2.1%,?,-8.8%,-2.6%,-29.4%,nt,nt,nt,nt,nt,nt,
COc1cc(/C=C2\C(=N)N3N=C(S(C)(=O)=O)SC3=NC2=O)cc(OC)c1OCCOc1ccc(C)cc1,-10.8%,-0.7%,-11.9%[11.6 µM],3.4%,?,-12.8%,nt,nt,nt,nt,nt,nt,
COCCCNC(=O)CSc1nc2cc3c(cc2c(=O)n1CCCC(=O)NCc1ccc2c(c1)OCO2)OCO3,13.2%,18.2%,nt,1.7%,1.5%,-6.2%[60.1 µM],nt,nt,nt,nt,nt,nt,
O=C(O)CSc1cc(C(=O)c2ccccc2O)cn2c(=O)c3c4c(sc3nc12)CCCC4,?,?,44.7µM*,?,?,44.7µM*,nt,26.7*,?,9.61µM*,?,3.41µM*,FEN1 inh-2=47.8*
